# High-throughput results (PubChem)
# This is a sample that favours compounds with a hit; in the whole collection about 0.88% have one here.
# APEX1 inh – qHTS Assay for Inhibitors of the Human Apurinic/apyrimidinic Endonuclease 1 (APE1) | hit rate 0.35% among 350,000 | recombinant APE1, TAMRA/BHQ-2 abasic DNA cleavage fluorescence | DNA repair nuclease/redox regulator APEX1 (Homo sapiens), P27695 | AID 2517, 2012 | Potency, µM (series often up to 65.8 µM), actives largely listed as inhibitors; note: nearly all actives have a fitted effect of over 55% in size
#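 Endonuclease cleavage of a quenched abasic-site DNA duplex (50 nM) by APE1 (0.75 nM) was tracked by TAMRA dequenching. Compounds were preincubated with enzyme 15 min at room temperature; data normalized to buffer-only and DMSO wells plus NSC13755 control.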
# ERG Ets-DNA blk – qHTS for Small Molecule Inhibitors of the ERG Ets/DNA interaction | Transcriptional regulator ERG (Homo sapiens), P11308 | fluorescence polarization, His-ERG Ets domain / labelled DNA | Potency, µM (titrated, usually from 76.9 µM), hits mostly inhibitors | hit rate 0.028% among 370,000 | AID 624246, 2012; active = well fitted inhibition curve with a large enough effect in the polarisation, with a control signal flat; inconclusive = small, poorly fitted or top-dose-only effect, or effect the other way, or a change in a side signal; inactive = no such curve, though single readings can be large or run the other way; the % refers to the polarisation;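 note: polarization taken with two DNA probes labelled with fluorescein and Texas red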
# Target sequence (P11308 whole entry, looked up, the tested form may be a part): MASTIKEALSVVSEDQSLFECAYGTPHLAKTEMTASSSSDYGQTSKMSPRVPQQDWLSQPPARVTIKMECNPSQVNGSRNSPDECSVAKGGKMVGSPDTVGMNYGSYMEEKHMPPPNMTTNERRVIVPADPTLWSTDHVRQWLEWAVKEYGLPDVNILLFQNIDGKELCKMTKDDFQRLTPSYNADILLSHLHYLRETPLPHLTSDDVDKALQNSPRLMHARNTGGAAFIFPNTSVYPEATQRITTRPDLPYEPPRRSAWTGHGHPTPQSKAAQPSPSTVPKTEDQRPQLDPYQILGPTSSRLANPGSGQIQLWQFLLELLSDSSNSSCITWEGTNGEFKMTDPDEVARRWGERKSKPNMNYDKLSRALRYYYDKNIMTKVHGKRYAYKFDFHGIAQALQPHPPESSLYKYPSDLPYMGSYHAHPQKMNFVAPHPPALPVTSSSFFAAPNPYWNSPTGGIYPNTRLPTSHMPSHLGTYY
#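 His-tagged ERG Ets domain (1 uM in the protein solution; 300mM KCl, 50mM Tris-HCl, 1mM EDTA, 1mM DTT, pH 7.5) received compound, then a probe mix of 5 nM fluorescein-DNA and 100nM Texas-615-DNA. Fluorescence polarization was read for both dyes.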
# KAT2A inh – qHTS Assay for Inhibitors of GCN5L2 | AID 504327, 2011 | hit rate 0.21% among 390,000 | Potency, µM (top dose mostly 58.9 µM), actives largely listed as inhibitors | GCN5L2 HAT assay, ThioGlo1 CoA-SH fluorescence | Histone acetyltransferase KAT2A (Homo sapiens), Q92830
#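 Titration-based screen in which CoA formation is detected via maleimide probe ThioGlo1 (50uM) turning fluorescent on thiol reaction; substrates H3(1-25) 75uM and acetyl-CoA 70uM, GCN5L2 20nM, 20 min incubation at room temperature.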
# RECQ1 inh – qHTS Assay for Inhibitors of RecQ-Like Dna Helicase 1 (RECQ1). RECQ1 DNA unwinding, red fluorescence kinetic read. Potency, µM (top dose mostly 57.3 µM), usual class: inhibitors. ATP-dependent DNA helicase Q1 (Homo sapiens), P46063. hit rate 0.54% among 240,000; note: nearly all actives have a fitted effect of over 30% in size
#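 RECQ1T1 50 nM; forked duplex (20 bp + 30-nt ss tails) 200 nM, ATP 2 mM final; pH 8.0, 2 mM MgCl2, 2.5 ug/ml poly(dI-dC); 15 min compound preincubation; discontinuous kinetic read over 2 h at RT.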
# BLM inh – qHTS Assay for Inhibitors of Bloom's syndrome helicase (BLM). RecQ-like DNA helicase BLM (Homo sapiens), P54132. recombinant BLM DNA unwinding, fluorescence dequenching. Potency, µM (series often up to 56.1 µM), actives largely listed as inhibitors. hit rate 0.2% among 350,000; note: nearly all actives have a fitted effect of over 35% in size
# WRN helicase inh – qHTS for Inhibitors of WRN Helicase. Bifunctional 3'-5' exonuclease/ATP-dependent helicase WRN (Homo sapiens), Q14191. WRN helicase unwinding, fluorescent forked duplex, kinetic. Potency, µM (titrated, usually from 114 µM), usual class: inhibitors. hit rate 0.46% among 360,000; note: nearly all actives have a fitted effect of over 55% in size
#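 WRN at 20 nM final preincubated with compound 15 min at room temperature; reaction started with 100 nM fluorophore/quencher forked duplex oligonucleotide and 2 mM ATP final. Unwinding followed kinetically by red fluorescence (ex 525, em 598 nm).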
# Numbers stand for hits; i = inactive; ? = inconclusive; nt = no result shown; ! = not confirmed by another sample; [ ] = another dose, or the depositor's remark. Unless noted, calls come from the whole dose curve; as a rule, active = well fitted curve in the direction sought with a large enough effect; inconclusive = small, poorly fitted or top-dose-only effect, or another doubt; inactive = no such curve, though single readings can be large; an effect the other way counts as inactive or inconclusive.
SMILES,APEX1 inh,ERG Ets-DNA blk,KAT2A inh,RECQ1 inh,BLM inh,WRN helicase inh
C=C1c2cccc(O)c2C(=O)C2C(=O)[C@]3(O)C(=O)C(C(N)=O)C(=O)[C@@H](N(C)C)[C@@H]3[C@@H](O)[C@H]12 (some centres undefined),i,i,7.9µM,nt,nt,?
CCCc1c(C)[nH]c2ccc(C(=O)O)cc2c1=S,22µM,i,i,14µM,i,25µM
O=C1c2sc3nc4n(c(=O)c3c2CCC1Br)CCCCC4 (centres undefined),i,i,i,i,25µM,i
O=C(C[C@H]1C/C=C\CC[C@@H](Cc2ccc(F)cc2)C(=O)OCCNC1=O)NCCO,11µM,i,i,nt,nt,i
O=C(O)CCCCCNC(=O)Cn1nnc2ccccc2c1=O,i,i,i,i,i,i
O=C(COc1ccc(/C=C\[N+](=O)[O-])cc1)N1CCOCC1,?,i,i,31.6µM,i,i[11.6 µM]
O=C1C=CC(=O)N1N(c1ccccc1)c1ccccc1,i,i,i,i,i,35.5µM
O=C(c1nc2n(n1)C(c1ccc(Cl)cc1)C=C(c1ccccc1)N2)N1CCOCC1 (centres undefined),i,i,22µM,i,i,i
CSCC[C@H](NC(=O)[C@H](CC(C)C)NC(=O)[C@@H]1CCCN1C(=O)[C@H](Cc1ccccc1)NC(=O)[C@H](Cc1ccccc1)NC(=O)[C@H](CCC(N)=O)NC(=O)[C@H](CCC(N)=O)NC(=O)[C@@H]1CCCN1C(=O)[C@H](CCCCN)NC(=O)[C@@H]1CCCN1C(=O)[C@@H](N)CCCN=C(N)N)C(N)=O,i,nt,i,i,i,nt
Cc1ccc(C(=O)c2c(N)c(C(=O)Nc3cccc(C(F)(F)F)c3)c3ccccn23)cc1,nt,i,i,nt,i,nt
COc1cc2cc3c(N)c(C(=O)Nc4sc(C)c(C)c4C#N)sc3nc2cc1OC,12.6µM,i,i,10µM,31.6µM,?
Cc1cn2c(=O)cc(COC(=O)COc3ccc(C)c(C)c3)nc2s1,nt,i,i,nt,i,nt
C1=CC2c3ccccc3NC(c3ccncc3)C2C1 (centres undefined),?,i,i,i,i,i
CC1=Nc2cc(C(=O)NC3CCCC3)ccc2Sc2ccc(Br)cc21,nt,i,i,nt,i,nt
O=C(Nc1ccccc1C(F)(F)F)c1cccnc1,i,i,i,i,i,i
Cc1cccc(-n2c(O)c(C=Nc3ccccc3O)c3ccccc3c2=O)n1,?,i,i,i,16µM,?
CCOC(=O)[C@]12CCC=C1N(Cc1ccco1)C(=O)[C@H](CC(=O)N1CCCCC1)C2,nt,nt,nt,nt,nt,i
COC(CC(=O)NNC(=S)Nc1ccc(Cl)cc1)OC,i,i,i,i,i,i
CC(C)(C(O)c1ccc([N+](=O)[O-])cc1)[N+](=O)[O-] (centres undefined),i,nt,nt,i,i,nt
NC(C(=O)O)c1cc(O)c(Cl)c(O)c1 (centres undefined),?,nt,32µM,i,nt,nt
CSc1cccc(NC(=O)N2CCN(c3cc(-c4noc(C)n4)ccc3C)CC2)c1,nt,i,i,nt,i,nt
COc1cc2c3cc1Oc1cc(ccc1O)CC1c4c(cc(OC)c(O)c4Oc4ccc(cc4)CC3N(C)CC2)CC[N+]1(C)C (centres undefined),i,nt,i,i,i,nt
Cc1[nH]c2ccc(C(=O)O)cc2c1C,?,nt,i,i,i,i
COc1ccc(OC)c(NC(=O)C(CC(=O)O)NCc2ccco2)c1 (centres undefined),i,i,3.2µM,i,i,i
Cc1cc(C(=O)CSc2nnnn2-c2ccccc2)c(C)n1CC1CCCO1 (centres undefined),i,i,i,i,i,i
CC(C)(Sc1ccc(CCN(CCCCC2CCCCC2)C(=O)NC2CCCCC2)cc1)C(=O)O,i,i,13µM,?,nt,i
COc1ccc(O)c(C(=O)C2c3ccccc3C(=O)N2c2ccc(C)cc2)c1 (centres undefined),?,i,i,i,i,50µM
CC1=Nc2ccccc2/C1=C\c1nc(-c2ccc(C(F)(F)F)cc2)oc1O,i,i,i,i,i,?
